PubChem BioAssay (NCI)
About 79,000 compounds went through this panel and 15% of them were active in at least one assay; those are over-represented in the sample as a whole. Unmarked numbers belong to inactive results. Active and inactive are the calls of the source. Rule as the data show it: active = growth inhibition above about 70%; inactive = the rest.

Columns and labels:
[1] = NCI Yeast Anticancer Drug Screen. Data for the rad52 strain (AID 147);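 also: 0% = growth of vehicle-treated control cultures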; conditions: S. cerevisiae rad52 mutant growth inhibition, hits give high values
Summary of the method: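 Genetically altered yeast (DNA damage repair defect) treated with compound; inhibition calculated relative to vehicle.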

[2] = NCI Yeast Anticancer Drug Screen. Data for the wt1 strain (AID 149);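 also: 0% = growth of vehicle-treated wt1 cultures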; conditions: S. cerevisiae wt1 strain (SPY 50644) growth inhibition, hits give high values
Summary of the method: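 Measured: growth of wt1 yeast under compound versus vehicle treatment, reported as inhibition.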

[3] = NCI Yeast Anticancer Drug Screen. Data for the rad50EPP+ strain (AID 151);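 also: 0% = growth of vehicle-treated control cultures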; conditions: S. cerevisiae rad50 mutant strain, hits give high values
Summary of the method: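 Strain rad50EPP+; compound exposure; % growth inhibition vs vehicle.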

[4] = NCI Yeast Anticancer Drug Screen. Data for the mgt1 strain (AID 153); conditions: S. cerevisiae mgt1 mutant growth inhibition, hits give high values
Summary of the method: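 Read-out: yeast growth inhibition vs vehicle control. Strain mgt1, drawn from a panel altered in DNA damage repair or cell cycle control.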

[5] = NCI Yeast Anticancer Drug Screen. Data for the rad50 strain (AID 155);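 also: 0% = growth of vehicle-only cultures of the same strain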; conditions: S. cerevisiae rad50 strain growth inhibition, hits give high values
Summary of the method: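 Growth of the mutant yeast was measured after compound exposure and referenced to vehicle-treated cultures.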

[6] = NCI Yeast Anticancer Drug Screen. Data for the mec2-1 strain (AID 157); conditions: S. cerevisiae mec2-1 strain, hits give high values
Summary of the method: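 Cells of the genetically defined mec2-1 yeast strain are incubated with test compound. Inhibition of growth is calculated against vehicle-treated controls.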

[7] = NCI Yeast Anticancer Drug Screen. Data for the rad14 strain (AID 159);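 also: 0% = growth of vehicle-treated control cultures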; conditions: S. cerevisiae rad14 strain growth inhibition, hits give high values
Summary of the method: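 Here, inhibition of yeast growth was measured after compound exposure, using a strain with a genetic defect in DNA damage repair and vehicle-treated cultures as the reference.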

[8] = NCI Yeast Anticancer Drug Screen. Data for the sgs1 mgt1 strain (AID 161);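 also: 0% = growth of cultures given vehicle only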; conditions: S. cerevisiae sgs1 mgt1 strain, hits give high values
Summary of the method: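 Read-out: growth inhibition vs vehicle controls. Cells: mutant yeast strain deficient in DNA damage repair.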

[9] = NCI Yeast Anticancer Drug Screen. Data for the CLN2oe strain (AID 163);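 also: 0% = growth of vehicle-only control cultures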; conditions: S. cerevisiae CLN2oe strain, hits give high values
Summary of the method: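 Strain altered in cell-cycle control, incubated with compound; growth compared to solvent-treated controls.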

[10] = NCI Yeast Anticancer Drug Screen. Data for the bub3 strain (AID 167); conditions: S. cerevisiae bub3 mutant strain, hits give high values
Summary of the method: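 Whole-cell yeast assay. The mutant strain was incubated with compounds, and growth inhibition was determined by comparison with vehicle-treated cells.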

[11] = NCI Yeast Anticancer Drug Screen. Data for the wt2 strain (AID 169);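 also: 0% = growth of vehicle-treated yeast cultures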; conditions: S. cerevisiae wt2 strain growth inhibition, hits give high values
Summary of the method: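 Steps: yeast strain treated with compound; growth recorded; inhibition calculated relative to cultures given vehicle alone.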

[12] = NCI Yeast Anticancer Drug Screen. Data for the mlh1 strain (AID 171);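 also: 0% = growth of vehicle-treated control cultures of the same strain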; conditions: S. cerevisiae mlh1 strain growth inhibition, hits give high values
Summary of the method: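 Yeast screen: mutant strain plus compound, growth scored against vehicle control wells.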

[13] = NCI Yeast Anticancer Drug Screen. Data for the sgs1 strain (AID 173);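 also: 0% = growth of vehicle-only control cultures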; conditions: S. cerevisiae sgs1 mutant, hits give high values
Summary of the method: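 Inhibition of yeast growth served as the measure. The mutant strain was treated with each compound, and growth was normalised to cultures receiving vehicle alone.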

[14] = NCI Yeast Anticancer Drug Screen. Data for the rad18 strain (AID 177); conditions: S. cerevisiae rad18 mutant growth inhibition, hits give high values
Summary of the method: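 Inhibition values reflect reduced yeast growth compared with vehicle-treated controls, using a strain engineered with a DNA damage repair defect.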

[15] = NCI Yeast Anticancer Drug Screen. Data for the mlh1 rad18 strain (AID 175); conditions: S. cerevisiae mlh1 rad18 strain growth inhibition, hits give high values
Summary of the method: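 Compound-treated yeast growth, normalised to vehicle controls. Strain bears defined DNA repair mutations.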

[16] = at 5.0 µM (retest, dose inferred, filed as 0.5)
[17] = at 50.0 µM (retest, dose inferred, filed as 5.0)

## CCCCCCCCCCCCCCCCCCNc1nc(=O)n(C2CC(OP(=O)(O)OCC3OC(n4cc(F)c(=O)[nH]c4=O)CC3O)C(CO)O2)cc1F (configuration not stated)
[1]; at 1.2 µM
  growth inhibition: 14%
[1]; at 3.7 µM
  growth inhibition: 12%
[1]; at 11.0 µM
  growth inhibition: -1%
[1]; at 33.0 µM
  growth inhibition: 11%
[1]; at 100.0 µM
  growth inhibition: 66%
[2]; at 1.2 µM
  growth inhibition: 4%
[2]; at 3.7 µM
  growth inhibition: -4%
[2]; at 11.0 µM
  growth inhibition: -13%
[2]; at 33.0 µM
  growth inhibition: -8%
[2]; at 100.0 µM
  growth inhibition: 46%
[3]; at 1.2 µM
  growth inhibition: 9%
[3]; at 3.7 µM
  growth inhibition: 12%
[3]; at 11.0 µM
  growth inhibition: 7%
[3]; at 33.0 µM
  growth inhibition: 8%
[3]; at 100.0 µM
  growth inhibition: 23%
[4]; at 1.2 µM
  growth inhibition: 25%
[4]; at 3.7 µM
  growth inhibition: 8%
[4]; at 11.0 µM
  growth inhibition: -1%
[4]; at 33.0 µM
  growth inhibition: 32%
[4]; at 100.0 µM
  growth inhibition: 77% (active)
[5]; at 1.2 µM
  growth inhibition: 27%
[5]; at 3.7 µM
  growth inhibition: 28%
[5]; [16]
  growth inhibition: 34%
[5]; at 11.0 µM
  growth inhibition: 22%
[5]; at 33.0 µM
  growth inhibition: 37%
[5]; [17]
  growth inhibition: 88% (active)
[5]; at 50.0 µM
  growth inhibition: 83.9% (active)
[5]; at 100.0 µM
  growth inhibition: 88% (active)
[6]; at 1.2 µM
  growth inhibition: 9%
[6]; at 3.7 µM
  growth inhibition: 15%
[6]; [16]
  growth inhibition: 24%
[6]; at 11.0 µM
  growth inhibition: 3%
[6]; at 33.0 µM
  growth inhibition: -1%
[6]; [17]
  growth inhibition: 91% (active)
[6]; at 50.0 µM
  growth inhibition: 89.4% (active)
[6]; at 100.0 µM
  growth inhibition: 61%
[7]; at 1.2 µM
  growth inhibition: 9%
[7]; at 3.7 µM
  growth inhibition: 0%
[7]; at 11.0 µM
  growth inhibition: 3%
[7]; at 33.0 µM
  growth inhibition: -4%
[7]; at 100.0 µM
  growth inhibition: 51%
[8]; [16]
  growth inhibition: 59%
[8]; [17]
  growth inhibition: 95% (active)
[8]; at 50.0 µM
  growth inhibition: 87.7% (active)
[9]; at 1.2 µM
  growth inhibition: -23%
[9]; at 3.7 µM
  growth inhibition: -33%
[9]; at 11.0 µM
  growth inhibition: -42%
[9]; at 33.0 µM
  growth inhibition: -9%
[9]; at 100.0 µM
  growth inhibition: 54%
[10]; at 1.2 µM
  growth inhibition: 4%
[10]; at 3.7 µM
  growth inhibition: 5%
[10]; [16]
  growth inhibition: 15%
[10]; at 11.0 µM
  growth inhibition: -27%
[10]; at 33.0 µM
  growth inhibition: -10%
[10]; [17]
  growth inhibition: 93% (active)
[10]; at 50.0 µM
  growth inhibition: 68.3%
[10]; at 100.0 µM
  growth inhibition: 40%
[11]; at 1.2 µM
  growth inhibition: -38%
[11]; at 3.7 µM
  growth inhibition: -34%
[11]; at 11.0 µM
  growth inhibition: -68%
[11]; at 33.0 µM
  growth inhibition: 15%
[11]; at 100.0 µM
  growth inhibition: 79% (active)
[12]; at 1.2 µM
  growth inhibition: 10%
[12]; at 3.7 µM
  growth inhibition: 19%
[12]; at 11.0 µM
  growth inhibition: 7%
[12]; at 33.0 µM
  growth inhibition: 18%
[12]; at 100.0 µM
  growth inhibition: 75% (active)
[13]; at 1.2 µM
  growth inhibition: 1%
[13]; at 3.7 µM
  growth inhibition: -5%
[13]; at 11.0 µM
  growth inhibition: -9%
[13]; at 33.0 µM
  growth inhibition: 22%
[13]; at 100.0 µM
  growth inhibition: 78% (active)
[14]; at 1.2 µM
  growth inhibition: 9%
[14]; at 3.7 µM
  growth inhibition: -9%
[14]; at 11.0 µM
  growth inhibition: -16%
[14]; at 33.0 µM
  growth inhibition: 35%
[14]; at 100.0 µM
  growth inhibition: 89% (active)

## C/C(=N/NC(=S)Nc1ccccc1C)c1ccccn1
[1]; at 1.2 µM
  growth inhibition: 2%
[1]; at 3.7 µM
  growth inhibition: 9%
[1]; at 11.0 µM
  growth inhibition: 15%
[1]; at 33.0 µM
  growth inhibition: 17%
[1]; at 100.0 µM
  growth inhibition: 7%
[2]; at 1.2 µM
  growth inhibition: -11%
[2]; at 3.7 µM
  growth inhibition: -10%
[2]; at 11.0 µM
  growth inhibition: -9%
[2]; at 33.0 µM
  growth inhibition: -10%
[2]; at 100.0 µM
  growth inhibition: -8%
[3]; at 1.2 µM
  growth inhibition: 3%
[3]; at 3.7 µM
  growth inhibition: 6%
[3]; at 11.0 µM
  growth inhibition: 13%
[3]; at 33.0 µM
  growth inhibition: 14%
[3]; at 100.0 µM
  growth inhibition: 4%
[4]; at 1.2 µM
  growth inhibition: -6%
[4]; at 3.7 µM
  growth inhibition: -10%
[4]; at 11.0 µM
  growth inhibition: 4%
[4]; at 33.0 µM
  growth inhibition: -22%
[4]; at 100.0 µM
  growth inhibition: -5%
[5]; at 1.2 µM
  growth inhibition: 1%
[5]; at 3.7 µM
  growth inhibition: 5%
[5]; [16]
  growth inhibition: 9%
[5]; at 11.0 µM
  growth inhibition: -9%
[5]; at 33.0 µM
  growth inhibition: 7%
[5]; [17]
  growth inhibition: 12%
[5]; at 50.0 µM
  growth inhibition: 78% (active)
[5]; at 100.0 µM
  growth inhibition: 5%
[6]; at 1.2 µM
  growth inhibition: -3%
[6]; at 3.7 µM
  growth inhibition: -10%
[6]; [16]
  growth inhibition: -40%
[6]; at 11.0 µM
  growth inhibition: -9%
[6]; at 33.0 µM
  growth inhibition: -9%
[6]; [17]
  growth inhibition: 1%
[6]; at 50.0 µM
  growth inhibition: 47%
[6]; at 100.0 µM
  growth inhibition: -6%
[7]; at 1.2 µM
  growth inhibition: -11%
[7]; at 3.7 µM
  growth inhibition: -11%
[7]; at 11.0 µM
  growth inhibition: -11%
[7]; at 33.0 µM
  growth inhibition: -14%
[7]; at 100.0 µM
  growth inhibition: -6%
[8]; [16]
  growth inhibition: -35%
[8]; [17]
  growth inhibition: 15%
[8]; at 50.0 µM
  growth inhibition: 79.8% (active)
[9]; at 1.2 µM
  growth inhibition: -8%
[9]; at 3.7 µM
  growth inhibition: -6%
[9]; at 11.0 µM
  growth inhibition: -9%
[9]; at 33.0 µM
  growth inhibition: -11%
[9]; at 100.0 µM
  growth inhibition: -11%
[10]; at 1.2 µM
  growth inhibition: -7%
[10]; at 3.7 µM
  growth inhibition: 1%
[10]; [16]
  growth inhibition: -32%
[10]; at 11.0 µM
  growth inhibition: 4%
[10]; at 33.0 µM
  growth inhibition: -2%
[10]; [17]
  growth inhibition: 57%
[10]; at 50.0 µM
  growth inhibition: 65%
[10]; at 100.0 µM
  growth inhibition: -9%
[13]; at 1.2 µM
  growth inhibition: -6%
[13]; at 3.7 µM
  growth inhibition: -5%
[13]; at 11.0 µM
  growth inhibition: -5%
[13]; at 33.0 µM
  growth inhibition: -7%
[13]; at 100.0 µM
  growth inhibition: -6%
[15]; [16]
  growth inhibition: -15%
[15]; [17]
  growth inhibition: -1%
[15]; at 50.0 µM
  growth inhibition: 86.5% (active)
[14]; at 1.2 µM
  growth inhibition: 0%
[14]; at 3.7 µM
  growth inhibition: 3%
[14]; at 11.0 µM
  growth inhibition: 3%
[14]; at 33.0 µM
  growth inhibition: -17%
[14]; at 100.0 µM
  growth inhibition: -4%
